# Where “and” joins values, the source holds several entries; their conditions need not be identical. Identical values can stand only once. Results filed as inconclusive are left out. Calls of active or inactive are those of the source. Unless noted, the limit is not given here; nearly all actives have AC50 up to about 30 µM.
# Key:
# [1] = reducers of polyQ inclusions in PC12 cells, cell-based, NGF-treated PC12, GFPQ80 (AID 1614); settings: PC12 NGF-treated GFP-polyQ80 inclusion reduction;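 also: lower means fewer inclusions and 0 means no inclusions at all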
# [2] = circadian clock period modulators, cell-based, LOPAC library, luminescence reporter (AID 2774; call rule not given here;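 also: values are relative to mean of DMSO wells on each plate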); settings: circadian reporter cells, at 7 µM, actives lie on both sides
# [3] = tested on: Hepatitis C virus NS3 helicase; experiment: HCV NS3 helicase inhibitors, primary screen, biochemical, fluorescence polarization, LOPAC1280 library (AID 687035; in the data active = inhibition above about 37%); settings: Purified HCV NS3 helicase, Cy5-dT15 ssDNA binding fluorescence polarization; stronger effect = higher value; concentration not given here
# [4] = Cy5 fluorescence quenching or enhancement artefacts, artefact control for HCV NS3 helicase inhibitor project, biochemical, LOPAC1280 (AID 687037; call rule not given here); settings: Cy5-DNA-NS3h complex fluorescence interference counterscreen
# [5] = growth inhibition of DIPG glioma cells, dose response, cell-based, SU-DIPG-XVII, MIPE5.0, CellTiter-Glo, qHTS (AID 1347060; cut-off not given, nearly all actives have AC50 up to about 26 µM;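 as to AC50: cells exposed to compound for 48 hours before viability readout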); settings: SU-DIPG-XVII viability, CellTiter-Glo ATP luminescence
# [6] = growth inhibition of DIPG glioma cells, dose response, cell-based, SU-DIPG-XIII, MIPE4.0, CellTiter-Glo, qHTS (AID 1347061; cut-off not given, nearly all actives have AC50 up to about 37 µM;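 also: cells exposed to compound for 48 hours before readout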); settings: SU-DIPG-XIII viability, CellTiter-Glo ATP luminescence
# [7] = growth inhibition of DIPG glioma cells, dose response, cell-based, JHH-DIPG-1, MIPE4.0, CellTiter-Glo, qHTS (AID 1347062; cut-off not given, nearly all actives have AC50 up to about 27 µM); settings: JHH-DIPG-1 viability, CellTiter-Glo ATP luminescence
# [8] = growth inhibition of DIPG glioma cells, dose response, cell-based, SU-DIPG-IV, MIPE4.0, CellTiter-Glo, qHTS (AID 1347063); settings: SU-DIPG-IV viability, CellTiter-Glo ATP luminescence;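 also: compound exposure lasted 48 hours before the viability readout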
# [9] = SU-DIPG-VI glioma cell viability, MIPE4.0 library, CellTiter-Glo luminescence, qHTS (AID 1347066); settings: CellTiter-Glo ATP luminescence;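 also: cells exposed to compound for 48 hours before readout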
# [10] = SU-DIPG-XXV glioma cell viability, MIPE5.0 library, qHTS (AID 1347068; cut-off not given, nearly all actives have IC50 up to about 30 µM)
# [11] = phospholipid biosynthesis inhibitors in animal cells, primary screen, cell-based, LOPAC library, screen 4 (AID 1347384; call rule not given here); settings: phospholipid biosynthesis inhibition screen, at 10 µM
# [12] = JHH-DIPG-1 glioma cell viability, MIPE5.0 library, CellTiter-Glo luminescence, qHTS (AID 1347067; cut-off not given, nearly all actives have AC50 up to about 26 µM;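 also: cells exposed to compound for 48 hours before readout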); settings: JHH-DIPG-1 glioma viability, CellTiter-Glo ATP luminescence
# [13] = LFS_MB_P medulloblastoma growth inhibition, cell-based, chromothripsis tumors, cisplatin or BGB combos (AID 1671449; in the data active = inhibition above about 80%;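 also: cells exposed for 96 hours; 0% = vehicle DMSO and 100% = killing by high DMSO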); settings: LFS_MB_P medulloblastoma cells
# [14] = HDN33 neuroblastoma growth inhibition, cell-based, chromothripsis tumors, cisplatin or BGB combos (AID 1671450; in the data active = inhibition above about 80%;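 also: cells exposed to compound for four days; 0% = vehicle DMSO and 100% = cell killing by high DMSO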); settings: HDN33 neuroblastoma cells, stronger effect = higher value
# [15] = HTB85 osteosarcoma cell growth inhibition, synergistic combos for chromothripsis tumors, BGB or cisplatin IC20 combos (AID 1671453; in the data active = inhibition above about 80%;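 also: cells exposed for 96 hours before readout; 0% = vehicle DMSO and 100% = high DMSO killing control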); settings: HTB85 osteosarcoma cells, drug combinations, stronger effect = higher value
# [16] = MDA-MB-436 breast carcinoma cell growth inhibition, synergistic combos for chromothripsis tumors, BGB or cisplatin combos (AID 1671458; call rule not given here;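 also: cells exposed for 96 hours; 0% = vehicle DMSO and 100% = killing by high DMSO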); settings: MDA-MB-436 breast carcinoma growth inhibition, drug combinations, stronger effect = higher value
# [17] = growth inhibition of BT084 medulloblastoma cells, cell-based, ICGC_MB145, cisplatin and BGB IC40 combos (AID 1671461; in the data active = inhibition above about 80%;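 also: cells exposed to drugs for 96 hours; 0% = vehicle DMSO and 100% = high DMSO full killing control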); settings: drug combinations, stronger effect = higher value
# [18] = growth inhibition of RCMB18 medulloblastoma cells, cell-based, cisplatin and BGB IC40 combos (AID 1671462; in the data active = inhibition above about 80%;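 also: cells exposed to compound for four days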); settings: stronger effect = higher value
# [19] = growth inhibition of CRL1545 osteosarcoma cells, cell-based, cisplatin and BGB IC20 combos (AID 1671464; in the data active = inhibition above about 80%;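 also: cells exposed to compound for 96 hours before readout; 0% = vehicle DMSO and 100% = high DMSO killing control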); settings: stronger effect = higher value
# [20] = target: ATP-dependent translocase ABCB1 (Homo sapiens) (UniProt P08183); experiment: MDR1 (ABCB1) efflux transporter inhibition, cell-based (AID 377; in the data active = fluorescence slope change above about 50%); settings: MDR1-expressing cells, fluorescent substrate accumulation slope; stronger effect = higher value; concentration not given here
# Sequence of ATP-dependent translocase ABCB1 (Homo sapiens) (P08183 whole entry, looked up): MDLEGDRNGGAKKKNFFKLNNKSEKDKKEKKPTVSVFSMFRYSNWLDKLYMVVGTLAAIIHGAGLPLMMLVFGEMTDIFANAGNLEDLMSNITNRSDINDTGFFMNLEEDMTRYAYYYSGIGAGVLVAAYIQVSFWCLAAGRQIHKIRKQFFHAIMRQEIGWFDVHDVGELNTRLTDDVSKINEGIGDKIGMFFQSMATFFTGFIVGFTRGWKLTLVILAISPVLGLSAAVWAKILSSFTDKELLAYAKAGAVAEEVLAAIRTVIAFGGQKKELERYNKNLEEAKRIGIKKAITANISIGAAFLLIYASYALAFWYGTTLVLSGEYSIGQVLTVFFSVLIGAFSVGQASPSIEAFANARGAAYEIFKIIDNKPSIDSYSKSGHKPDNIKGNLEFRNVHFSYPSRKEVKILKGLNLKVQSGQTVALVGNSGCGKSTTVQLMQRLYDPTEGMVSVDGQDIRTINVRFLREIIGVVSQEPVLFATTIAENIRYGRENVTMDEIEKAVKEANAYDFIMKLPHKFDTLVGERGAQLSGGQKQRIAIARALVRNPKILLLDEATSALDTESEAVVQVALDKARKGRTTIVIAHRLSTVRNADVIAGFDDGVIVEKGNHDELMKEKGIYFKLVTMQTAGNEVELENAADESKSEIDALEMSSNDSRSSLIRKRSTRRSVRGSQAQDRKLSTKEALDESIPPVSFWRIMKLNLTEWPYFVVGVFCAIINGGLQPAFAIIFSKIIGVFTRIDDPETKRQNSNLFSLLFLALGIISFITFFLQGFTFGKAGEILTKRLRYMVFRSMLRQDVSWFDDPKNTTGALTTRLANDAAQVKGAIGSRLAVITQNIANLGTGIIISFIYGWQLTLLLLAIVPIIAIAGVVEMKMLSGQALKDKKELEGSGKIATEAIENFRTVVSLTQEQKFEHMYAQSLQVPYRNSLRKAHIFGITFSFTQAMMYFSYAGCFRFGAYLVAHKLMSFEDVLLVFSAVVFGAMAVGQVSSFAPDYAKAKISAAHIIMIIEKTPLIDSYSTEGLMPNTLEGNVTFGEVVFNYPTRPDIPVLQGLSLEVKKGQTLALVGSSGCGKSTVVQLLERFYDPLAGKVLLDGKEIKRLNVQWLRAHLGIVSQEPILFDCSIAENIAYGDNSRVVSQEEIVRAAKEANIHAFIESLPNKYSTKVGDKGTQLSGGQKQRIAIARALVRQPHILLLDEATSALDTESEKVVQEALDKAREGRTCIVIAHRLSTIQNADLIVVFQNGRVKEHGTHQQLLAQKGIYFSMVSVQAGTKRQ
# [21] = at 0.5 µM, stronger effect = higher value
# [22] = measured here: combination with BGB IC20, at 0.005 µM
# [23] = measured here: combination with BGB IC40, at 0.005 µM
# [24] = measured here: combination with BGB IC40, at 0.05 µM
# [25] = measured here: combination with cisplatin, at 0.5 µM, stronger effect = higher value
# [26] = measured here: combination with cisplatin, at 5 µM, stronger effect = higher value
# [27] = measured here: with BGB IC20 combination, at 0.5 µM
# [28] = measured here: with cisplatin IC20 combination, at 0.5 µM
# [29] = measured here: with BGB IC20, at 0.5 µM
# [30] = measured here: with BGB IC20, at 5 µM
# [31] = measured here: with cisplatin IC20, at 0.5 µM
# [32] = measured here: with cisplatin IC20, at 5 µM
# [33] = measured here: BGB combination, at 0.5 µM
# [34] = measured here: BGB combination, at 5 µM
# [35] = measured here: cisplatin combination, at 0.5 µM
# [36] = measured here: cisplatin combination, at 5 µM
# [37] = cisplatin combination, at 0.5 µM
# [38] = measured here: BGB IC40 combination 0.05 uM, at 0.05 µM
# [39] = measured here: BGB IC40 combination, at 0.05 µM
# [40] = measured here: combination with cisplatin, at 0.5 µM
compound,measurement,setting,value
CC(C)Cc1ccc(C(C)C(=O)O)cc1 (stereo not drawn),inclusion score,[1],2
same,period change,[2],0.16 h (inactive)
same,inhibition,[3],-2% (inactive)
same,fluorescence ratio (interference),[4],1 (inactive)
same,outcome,[5],inactive
same,outcome,[6],inactive
same,outcome,[7],inactive
same,outcome,[8],inactive
same,outcome,[9],inactive
same,outcome,[10],inactive
same,outcome,[11],inactive
CC(=O)OCC(CCn1cnc2cnc(N)nc21)COC(C)=O,outcome,[5],inactive
same,outcome,[6],inactive
same,outcome,[7],inactive
same,outcome,[8],inactive
same,outcome,[9],inactive
same,outcome,[12],inactive
same,outcome,[10],inactive
same,outcome,[11],inactive
same,inhibition,[13]; [21],-15.4% (inactive)
same,inhibition,[13]; [22],-4.33%
same,inhibition,[13]; [23],-16.3%
same,inhibition,[13]; [24],-21.9%
same,inhibition,[13]; [25],-33%
same,inhibition,[13]; [26],-20.4%
same,inhibition,"[14]; BGB combo, at 5 µM",-6.25%
same,inhibition,[14]; at 0.5 µM,-3.67% (inactive)
same,inhibition,"[14]; cisplatin combo, at 5 µM",8.87%
same,inhibition,[14]; [27],-10.2%
same,inhibition,[14]; [28],4.72%
same,inhibition,"[14]; single agent, at 5 µM",-14.6%
same,inhibition,[15]; at 0.5 µM,-2.55% (inactive)
same,inhibition,[15]; [29],-18%
same,inhibition,[15]; [30],-24.7%
same,inhibition,[15]; [31],0.506%
same,inhibition,[15]; [32],-48.5%
same,inhibition,"[15]; single agent, at 5 µM",-10%
same,inhibition,[16]; at 0.5 µM,-18.3% (inactive)
same,inhibition,[16]; [33],-5.73%
same,inhibition,[16]; [34],-13.3%
same,inhibition,[16]; [35],-45.7%
same,inhibition,[16]; [36],-24.3%
same,inhibition,[17]; at 0.5 µM,-39.8% (inactive)
same,inhibition,[17]; [37],-22.3%
same,inhibition,"[17]; cisplatin combination, at 5 µM",-19.5%
same,inhibition,[17]; [38],-14.8%
same,inhibition,"[17]; single agent, at 5 µM",-21.3%
same,inhibition,[18]; at 0.5 µM,-15.5% (inactive)
same,inhibition,"[18]; cisplatin combo, at 5 µM",-24.5%
same,inhibition,[18]; [39],-9.28%
same,inhibition,[18]; [40],3.82%
same,inhibition,"[18]; single agent, at 5 µM",-35%
same,inhibition,[19]; at 0.5 µM,-2.74% (inactive)
same,inhibition,[19]; [27],4.75%
same,inhibition,[19]; [28],-8.9%
same,inhibition,"[19]; single agent, at 0.05 µM",-17%
same,inhibition,"[19]; single agent, at 5 µM",5.18%
CCc1nc(N)nc(N)c1-c1ccc(Cl)cc1,AC50,[5],3720 nM (active)
same,outcome,[6],inactive
same,outcome,[8],inactive
same,outcome,[9],inactive
same,outcome,[12],inactive
same,outcome,[10],inactive
C/C=C/C(=O)N(CC)c1ccccc1C,outcome,[5],inactive
same,outcome,[7],inactive
same,outcome,[9],inactive
same,outcome,[12],inactive
same,outcome,[10],inactive
Clc1ccc2c(c1)C(N1CCNCC1)=Nc1ccccc1O2,fluorescence slope change,[20],156% (active)
same,period change,[2],0.105 h (inactive)
same,inhibition,[3],-4% (inactive)
same,fluorescence ratio (interference),[4],1 (inactive)
same,outcome,[6],inactive
same,outcome,[7],inactive
same,outcome,[8],inactive
same,outcome,[9],inactive
same,outcome,[11],inactive
Cc1ccccc1C(OCCN(C)C)c1ccccc1 (stereo not drawn),fluorescence slope change,[20],22.7% (inactive)
same,inclusion score,[1],2
same,period change,[2],0.21 h (inactive)
same,inhibition,[3],-2% (inactive)
same,fluorescence ratio (interference),[4],0.9 (inactive)
same,outcome,[6],inactive
same,outcome,[7],inactive
same,outcome,[8],inactive
same,outcome,[9],inactive
same,outcome,[11],inactive
c1ccc2[nH]c(-c3cscn3)nc2c1,fluorescence slope change,[20],17.8% (inactive)
same,inclusion score,[1],2
same,outcome,[6],inactive
same,outcome,[7],inactive
same,outcome,[8],inactive
same,outcome,[9],inactive
same,outcome,[12],inactive
same,outcome,[10],inactive
Cc1ccc(C)c(OCCCC(C)(C)C(=O)O)c1,inclusion score,[1],2
same,outcome,[5],inactive
same,outcome,[8],inactive
same,outcome,[9],inactive
same,outcome,[12],inactive
same,outcome,[10],inactive
COC1=CC(=O)C[C@@H](C)[C@]12Oc1c(Cl)c(OC)cc(OC)c1C2=O,inclusion score,[1],2
COC(=O)Nc1nc2ccc(C(=O)c3ccccc3)cc2[nH]1,fluorescence slope change,[20],92.4% (active)
same,AC50,[5],93.4 nM (active)
same,AC50,[6],18700 nM (active)
same,outcome,[9],inactive
same,AC50,[12],468 nM (active)
CCn1cc(C(=O)O)c(=O)c2cc(F)c(N3CCN(C)CC3)cc21,outcome,[5],inactive
same,outcome,[7],inactive
same,outcome,[8],inactive
same,outcome,[9],inactive
same,outcome,[10],inactive
same,inhibition,[13]; [21],-3.22% (inactive) and -29% (inactive)
same,inhibition,[13]; [22],13.2% and 24%
same,inhibition,[13]; [23],-32.6% and 8.85%
same,inhibition,[13]; [24],12.2% and 6.61%
same,inhibition,[13]; [25],-21.7% and -50.8%
same,inhibition,[13]; [26],-2.03% and -14%
same,inhibition,"[14]; BGB combo, at 5 µM",-18.6% and 9.99%
same,inhibition,[14]; at 0.5 µM,-25.3% (inactive) and 3.48% (inactive)
same,inhibition,"[14]; cisplatin combo, at 5 µM",-42% and 24.3%
same,inhibition,[14]; [27],-16.6% and 0.157%
same,inhibition,[14]; [28],-28.5% and 3.55%
same,inhibition,"[14]; single agent, at 5 µM",-19.9% and 6.42%
same,inhibition,[15]; at 0.5 µM,-24.6% (inactive) and 0.8% (inactive)
same,inhibition,[15]; [29],-39.2% and 13.3%
same,inhibition,[15]; [30],-22.1% and 10.1%
same,inhibition,[15]; [31],-19.7% and -20.6%
same,inhibition,[15]; [32],-28.4% and -20.4%
same,inhibition,"[15]; single agent, at 5 µM",-27.1% and 2.1%
same,inhibition,[16]; at 0.5 µM,-8.42% (inactive) and -1.21% (inactive)
same,inhibition,[16]; [33],-5.87% and 9.12%
same,inhibition,[16]; [34],-7.49% and 1.82%
same,inhibition,[16]; [35],-16.3% and -4.65%
same,inhibition,[16]; [36],-9.37% and -6.1%
same,inhibition,[17]; at 0.5 µM,-1.86% (inactive) and 3.84% (inactive)
same,inhibition,[17]; [37],-11.9% and -2.51%
same,inhibition,"[17]; cisplatin combination, at 5 µM",-69% and 6.95%
same,inhibition,[17]; [38],-0.823% and 30.3%
same,inhibition,"[17]; single agent, at 5 µM",-6.24% and -12.7%
same,inhibition,[18]; at 0.5 µM,-15.3% (inactive) and 13.4% (inactive)
same,inhibition,"[18]; cisplatin combo, at 5 µM",-13.1% and 21.2%
same,inhibition,[18]; [39],11.2% and 6.78%
same,inhibition,[18]; [40],-34.9% and 34.7%
same,inhibition,"[18]; single agent, at 5 µM",-30.4% and 4.8%
same,inhibition,[19]; at 0.5 µM,-40.9% (inactive) and -9.39% (inactive)
same,inhibition,[19]; [27],-21.3% and -8%
same,inhibition,[19]; [28],-50.7% and -12.6%
same,inhibition,"[19]; single agent, at 0.05 µM",3.45% and -1.09%
same,inhibition,"[19]; single agent, at 5 µM",-27.1% and 1.32%
CN(C)CCOC(c1ccc(Cl)cc1)c1ccccn1 (stereo not drawn),inclusion score,[1],2
OC(CCN1CCCC1)(c1ccccc1)C1CCCCC1 (stereo not drawn),fluorescence slope change,[20],70.5% (active)
same,inclusion score,[1],2
COc1ccccc1OCC(O)COC(N)=O (stereo not drawn),fluorescence slope change,[20],15.6% (inactive)
same,inclusion score,[1],2
same,outcome,[6],inactive
same,outcome,[7],inactive
same,outcome,[9],inactive
